Measurements: PubChem BioAssay (NCATS)
Records with an inconclusive call do not appear. Values without a mark were called inactive. Active and inactive are the calls of the source. The call rests on the fitted dose curve; in most records, active means well fitted inhibition curve with a large enough effect; inconclusive means small, poorly fitted or top-dose-only effect; inactive means flat fitted curve, though single readings scatter.

assay: P-glycoprotein substrates identified in KB-8-5-11 adenocarcinoma cell line, qHTS therapeutic library screen (AID 1346987); details: KB-8-5-11 (P-gp overexpressing) viability, CellTiter-Glo, 72 h; series mostly up to 44.5 µM; activity change, negative = cytotoxicity: at the top concentration; further: nearly all actives have a fitted effect of over 65% in size
In short: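 Compounds are pinned in dose-response onto KB-8-5-11 cells (500 cells/well, colchicine-free medium) and left 72 h at 37 degree C. CellTiter-Glo luminescence then yields AC50 values.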
On the % scale 0 is the no-effect control and ±100 the full control effect.

SMILES	activity change, negative = cytotoxicity	outcome
C/C(=C\C=C\C(C)C1CCC2(C)C3CCC4C(C)(C)C(=O)CCC45CC35CCC12C)C(=O)O (centres undefined)	8.34% [at 17.3 µM]	–
CC1OC(OC2C(CO)OC(OCC3OC(OC(=O)C45CCC(C)(C)CC4C4=CCC6C7(C)CCC(OC8OC(CO)C(O)C(OC9OC(CO)C(O)C(O)C9O)C8O)C(C)(C)C7CCC6(C)C4(C)CC5)C(O)C(O)C3O)C(O)C2O)C(O)C(O)C1OC1OC(CO)C(O)C(O)C1O (centres undefined)	9.79% [at 9.29 µM]	–
COc1ccc2c(OC)c3ccoc3nc2c1OC	-20.1%	–
O=C1NC(Cc2c[nH]c3ccccc23)C(=O)NC1Cc1cnc[nH]1 (centres undefined)	–	inactive
